About 7,900 targets were measured; listed, in parts, are those with a hit and a random draw of the rest. About 0.6% of all pairs of compound and target were hits. Unmarked numbers belong to inactive results.
Legend:
Assay in all cases: log2 fold change, soluble protein after heating vs DMSO (PISA); higher = thermal stabilisation; K562 cells, 10 uM, 30 min; active = over 0.2 and 3.5 SD of the protein, either way, in both replicates (recomputed)
[1] = compound: Cc1ccc(NC(=O)c2ccc(CN3CC[C@H](N(C)C)C3)c(C(F)(F)F)c2)cc1Nc1nccc(-c2cncnc2)n1 [bafetinib]
Method in brief: (§1)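 Quantification of soluble protein used TMTpro 16plex LC-MS/MS, with channel sums equalised. Samples were the supernatant after 21,000xg for 90 min of pooled aliquots from K562 cells (2×10^6 cells/mL) treated with 10 μM compound for 30 min, heated for 3 min over 48°C-58°C, and extracted in PBS with 0.5% NP-40 at 4°C. Values, from duplicates, describe thermal stability against control samples on a log2 fold-change scale.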

[2] = compound: Cc1cccc(CC(=O)N2CCc3c2ccc(-c2cn(C)c4ncnc(N)c24)c3F)n1
Method in brief: as §1

[3] = compound: Cc1cn(-c2cc(NC(=O)c3ccc(C)c(Nc4nccc(-c5cccnc5)n4)c3)cc(C(F)(F)F)c2)cn1 [nilotinib]
Method in brief: as §1

[4] = compound: Cc1nc(Nc2n[nH]c3c2CN(C(=O)N[C@H](CN(C)C)c2ccccc2)C3(C)C)c2sccc2n1
Method in brief: as §1

[5] = compound: Cc1nc(Nc2ncc(C(=O)Nc3c(C)cccc3Cl)s2)cc(N2CCN(CCO)CC2)n1 [dasatinib]
Method in brief: as §1

[6] = compound: Cc1ncc(-c2ccnc(Nc3ccc(S(C)(=O)=O)cc3)n2)n1C(C)C
Method in brief: as §1

[7] = compound: Cn1cc(-c2ccc3c(c2)CCN3C(=O)Cc2cccc(C(F)(F)F)c2)c2c(N)ncnc21
Method in brief: as §1

[8] = compound: Cn1cc(-c2ccc3nnc(C(F)(F)c4ccc5ncccc5c4)n3n2)cn1
Method in brief: as §1

[9] = compound: Cn1cncc1[C@@](N)(c1ccc(Cl)cc1)c1ccc2c(c1)c(-c1cccc(Cl)c1)cc(=O)n2C [tipifarnib]
Method in brief: as §1

[10] = compound: FC(F)(F)c1ccc(/C=C/c2nc(COc3ccc(CCCCn4ccnn4)cc3)co2)cc1 [mubritinib]
Method in brief: as §1

[11] = compound: NC(=O)Nc1cc(-c2cccc(F)c2)sc1C(=O)N[C@H]1CCCNC1
Method in brief: as §1

[12] = compound: NC(=O)c1cnc(N[C@@H]2CCCC[C@@H]2N)nc1Nc1cccc(-n2nccn2)c1
Method in brief: as §1

[13] = compound: NC1(c2ccc(-c3nc4ccn5c(=O)[nH]nc5c4cc3-c3ccccc3)cc2)CCC1
Method in brief: as §1

[14] = compound: NCC(=O)Nc1ccc(-n2nc(C(F)(F)F)cc2-c2ccc3c(ccc4ccccc43)c2)cc1
Method in brief: as §1

[15] = compound: Nc1ccccc1NC(=O)c1ccc(CNC(=O)OCc2cccnc2)cc1 [entinostat]
Method in brief: as §1

[16] = compound: O=C(CCCCCCC(=O)Nc1ccccc1)NO [vorinostat]
Method in brief: as §1

[17] = compound: O=C(CCCCCCNC(=O)c1cnc(N(c2ccccc2)c2ccccc2Cl)nc1)NO [citarinostat]
Method in brief: as §1

[18] = compound: O=C(O)c1ccc2c(c1)nc(Nc1cccc(Cl)c1)c1ccncc12 [silmitasertib]
Method in brief: as §1

[19] = compound: O=C1NC(=O)C(c2cnc3ccccn23)=C1c1cn2c3c(cc(F)cc13)CN(C(=O)N1CCCCC1)CC2
Method in brief: as §1

[20] = compound: c1cc(OCCN2CCCCC2)cc(-c2n[nH]c3ccc(-c4nnc[nH]4)cc23)c1
Method in brief: as §1

UniProt Q7Z5K2, sequence (Q7Z5K2 whole entry, looked up): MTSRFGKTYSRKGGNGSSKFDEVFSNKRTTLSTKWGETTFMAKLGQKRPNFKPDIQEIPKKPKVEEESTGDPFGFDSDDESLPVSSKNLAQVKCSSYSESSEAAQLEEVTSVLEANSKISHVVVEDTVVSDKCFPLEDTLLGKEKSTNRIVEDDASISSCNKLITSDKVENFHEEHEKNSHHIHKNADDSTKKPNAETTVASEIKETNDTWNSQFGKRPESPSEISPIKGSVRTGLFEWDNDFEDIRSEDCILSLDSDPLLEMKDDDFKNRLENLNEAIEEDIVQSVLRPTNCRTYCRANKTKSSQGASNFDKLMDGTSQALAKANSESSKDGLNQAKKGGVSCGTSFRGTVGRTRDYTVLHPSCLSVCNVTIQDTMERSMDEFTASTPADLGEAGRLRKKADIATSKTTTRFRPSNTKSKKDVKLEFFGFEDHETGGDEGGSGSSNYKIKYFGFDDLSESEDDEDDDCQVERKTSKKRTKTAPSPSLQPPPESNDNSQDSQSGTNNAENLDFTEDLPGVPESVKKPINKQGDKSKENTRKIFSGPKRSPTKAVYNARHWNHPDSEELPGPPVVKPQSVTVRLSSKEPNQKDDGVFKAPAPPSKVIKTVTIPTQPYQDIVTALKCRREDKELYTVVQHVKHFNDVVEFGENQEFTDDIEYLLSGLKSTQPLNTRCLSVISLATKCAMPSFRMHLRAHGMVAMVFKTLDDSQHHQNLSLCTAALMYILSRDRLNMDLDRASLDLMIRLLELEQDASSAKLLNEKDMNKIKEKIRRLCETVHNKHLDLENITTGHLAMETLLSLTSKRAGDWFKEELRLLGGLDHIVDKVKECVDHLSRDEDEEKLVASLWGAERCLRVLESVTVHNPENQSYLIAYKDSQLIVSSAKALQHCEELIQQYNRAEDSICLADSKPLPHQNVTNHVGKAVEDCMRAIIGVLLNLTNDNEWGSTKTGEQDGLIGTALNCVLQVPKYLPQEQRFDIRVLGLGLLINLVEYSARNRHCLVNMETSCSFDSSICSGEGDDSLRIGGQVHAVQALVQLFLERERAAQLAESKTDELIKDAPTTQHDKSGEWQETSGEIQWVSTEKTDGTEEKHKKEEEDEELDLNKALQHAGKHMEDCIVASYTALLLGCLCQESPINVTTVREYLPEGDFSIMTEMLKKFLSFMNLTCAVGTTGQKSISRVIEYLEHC
UniProt Q86SZ2, sequence (Q86SZ2 whole entry, looked up): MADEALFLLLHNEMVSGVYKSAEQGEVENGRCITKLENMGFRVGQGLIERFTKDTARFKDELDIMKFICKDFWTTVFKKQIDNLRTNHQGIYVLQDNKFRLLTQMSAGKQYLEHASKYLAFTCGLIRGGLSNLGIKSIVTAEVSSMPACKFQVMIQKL
UniProt Q96AJ9, sequence (Q96AJ9 whole entry, looked up): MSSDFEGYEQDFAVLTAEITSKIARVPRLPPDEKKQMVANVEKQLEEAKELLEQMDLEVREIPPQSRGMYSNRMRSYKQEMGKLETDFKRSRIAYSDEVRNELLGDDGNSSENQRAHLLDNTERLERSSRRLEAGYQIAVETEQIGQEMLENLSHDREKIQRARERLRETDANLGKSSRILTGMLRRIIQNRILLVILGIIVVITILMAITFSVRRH
UniProt P68366, sequence (P68366 whole entry, looked up): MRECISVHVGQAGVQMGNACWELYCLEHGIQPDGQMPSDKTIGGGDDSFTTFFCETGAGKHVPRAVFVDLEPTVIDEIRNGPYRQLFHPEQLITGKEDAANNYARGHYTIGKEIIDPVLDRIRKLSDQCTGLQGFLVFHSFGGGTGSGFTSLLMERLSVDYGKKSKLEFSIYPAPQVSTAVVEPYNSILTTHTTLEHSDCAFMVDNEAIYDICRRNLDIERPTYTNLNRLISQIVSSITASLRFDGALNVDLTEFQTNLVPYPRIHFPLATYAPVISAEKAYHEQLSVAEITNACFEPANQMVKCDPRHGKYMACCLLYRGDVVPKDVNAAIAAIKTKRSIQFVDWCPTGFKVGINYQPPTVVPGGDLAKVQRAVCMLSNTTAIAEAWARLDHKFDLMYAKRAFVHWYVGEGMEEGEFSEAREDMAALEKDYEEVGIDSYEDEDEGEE
UniProt Q9Y6I4, sequence (Q9Y6I4 whole entry, looked up): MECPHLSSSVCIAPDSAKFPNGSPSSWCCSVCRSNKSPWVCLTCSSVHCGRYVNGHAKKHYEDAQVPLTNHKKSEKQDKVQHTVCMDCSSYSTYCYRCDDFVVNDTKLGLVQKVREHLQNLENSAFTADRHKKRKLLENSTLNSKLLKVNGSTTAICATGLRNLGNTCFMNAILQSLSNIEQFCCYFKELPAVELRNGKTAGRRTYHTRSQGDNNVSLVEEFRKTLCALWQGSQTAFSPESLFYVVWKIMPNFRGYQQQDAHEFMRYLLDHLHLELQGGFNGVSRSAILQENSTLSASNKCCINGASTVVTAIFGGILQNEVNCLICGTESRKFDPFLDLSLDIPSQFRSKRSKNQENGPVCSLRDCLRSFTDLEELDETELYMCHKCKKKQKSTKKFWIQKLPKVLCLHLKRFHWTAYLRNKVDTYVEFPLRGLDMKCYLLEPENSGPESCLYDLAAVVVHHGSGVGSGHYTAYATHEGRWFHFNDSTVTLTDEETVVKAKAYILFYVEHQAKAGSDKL
UniProt P13010, sequence (P13010 whole entry, looked up): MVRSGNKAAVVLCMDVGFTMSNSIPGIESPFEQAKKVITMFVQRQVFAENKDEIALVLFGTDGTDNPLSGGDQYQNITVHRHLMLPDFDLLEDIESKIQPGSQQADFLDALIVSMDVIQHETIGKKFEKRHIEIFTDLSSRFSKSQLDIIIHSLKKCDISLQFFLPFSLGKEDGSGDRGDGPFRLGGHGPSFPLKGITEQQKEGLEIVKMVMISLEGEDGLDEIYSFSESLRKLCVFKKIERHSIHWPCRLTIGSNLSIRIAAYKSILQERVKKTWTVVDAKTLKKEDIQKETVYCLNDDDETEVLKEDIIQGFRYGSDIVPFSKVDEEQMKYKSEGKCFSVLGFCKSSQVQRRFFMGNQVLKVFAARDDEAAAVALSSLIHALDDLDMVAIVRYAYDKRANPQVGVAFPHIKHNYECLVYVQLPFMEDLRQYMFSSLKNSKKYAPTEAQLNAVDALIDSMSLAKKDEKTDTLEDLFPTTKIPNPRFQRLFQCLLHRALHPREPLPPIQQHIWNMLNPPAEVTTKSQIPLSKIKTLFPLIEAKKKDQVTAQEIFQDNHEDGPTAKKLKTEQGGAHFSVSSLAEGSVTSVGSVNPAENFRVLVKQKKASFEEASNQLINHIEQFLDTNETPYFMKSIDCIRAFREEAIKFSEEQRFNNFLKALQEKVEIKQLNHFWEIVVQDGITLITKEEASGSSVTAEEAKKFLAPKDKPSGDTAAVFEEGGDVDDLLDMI
UniProt Q9UGM6, sequence (Q9UGM6 whole entry, looked up): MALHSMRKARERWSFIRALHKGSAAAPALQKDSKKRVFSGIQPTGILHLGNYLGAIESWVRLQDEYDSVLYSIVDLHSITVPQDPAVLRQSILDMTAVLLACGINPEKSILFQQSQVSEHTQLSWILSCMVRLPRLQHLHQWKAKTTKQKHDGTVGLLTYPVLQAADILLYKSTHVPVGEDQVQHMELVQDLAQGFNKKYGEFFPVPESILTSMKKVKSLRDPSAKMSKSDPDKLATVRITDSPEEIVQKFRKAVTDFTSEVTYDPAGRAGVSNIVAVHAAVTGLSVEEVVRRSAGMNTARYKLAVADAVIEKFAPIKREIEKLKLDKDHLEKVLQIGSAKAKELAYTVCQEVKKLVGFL
UniProt O60784, sequence (O60784 whole entry, looked up): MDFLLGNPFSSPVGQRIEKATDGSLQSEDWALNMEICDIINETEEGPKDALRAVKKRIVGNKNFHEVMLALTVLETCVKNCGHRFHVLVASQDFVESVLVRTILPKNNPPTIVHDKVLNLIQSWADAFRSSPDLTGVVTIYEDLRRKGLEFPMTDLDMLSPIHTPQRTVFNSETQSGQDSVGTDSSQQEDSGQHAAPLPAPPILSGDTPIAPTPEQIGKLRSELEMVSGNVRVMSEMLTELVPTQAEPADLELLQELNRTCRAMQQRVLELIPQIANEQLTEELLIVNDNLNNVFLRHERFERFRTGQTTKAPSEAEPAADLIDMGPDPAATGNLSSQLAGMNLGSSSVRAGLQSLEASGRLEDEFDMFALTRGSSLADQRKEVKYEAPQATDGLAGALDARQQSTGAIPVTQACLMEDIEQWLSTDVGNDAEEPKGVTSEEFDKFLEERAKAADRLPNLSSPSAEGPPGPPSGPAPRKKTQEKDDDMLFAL
UniProt Q9BV38, sequence (Q9BV38 whole entry, looked up): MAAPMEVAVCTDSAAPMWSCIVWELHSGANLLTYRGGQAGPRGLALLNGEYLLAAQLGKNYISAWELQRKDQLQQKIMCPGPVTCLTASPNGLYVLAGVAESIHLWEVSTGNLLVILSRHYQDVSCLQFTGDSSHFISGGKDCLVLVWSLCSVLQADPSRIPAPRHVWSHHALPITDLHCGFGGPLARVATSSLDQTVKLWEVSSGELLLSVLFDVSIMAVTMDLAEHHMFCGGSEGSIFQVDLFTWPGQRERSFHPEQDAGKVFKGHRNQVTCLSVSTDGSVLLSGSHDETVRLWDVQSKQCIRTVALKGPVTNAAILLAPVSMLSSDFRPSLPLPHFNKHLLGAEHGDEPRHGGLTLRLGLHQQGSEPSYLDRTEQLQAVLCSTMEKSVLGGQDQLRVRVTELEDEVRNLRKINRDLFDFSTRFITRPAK
UniProt Q8N4H5, sequence (Q8N4H5 whole entry, looked up): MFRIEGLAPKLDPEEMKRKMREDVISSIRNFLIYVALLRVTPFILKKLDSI
UniProt P07951, sequence (P07951 whole entry, looked up): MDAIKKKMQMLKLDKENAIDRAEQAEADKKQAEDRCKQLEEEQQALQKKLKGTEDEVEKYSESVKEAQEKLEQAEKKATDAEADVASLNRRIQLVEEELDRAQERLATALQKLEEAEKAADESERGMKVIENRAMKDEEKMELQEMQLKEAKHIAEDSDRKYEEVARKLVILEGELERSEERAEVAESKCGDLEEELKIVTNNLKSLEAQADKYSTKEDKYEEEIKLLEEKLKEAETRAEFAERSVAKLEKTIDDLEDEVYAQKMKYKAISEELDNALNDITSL

Row | Target | log2 fold change [1] | log2 fold change [2] | log2 fold change [3] | log2 fold change [4] | log2 fold change [5] | log2 fold change [6] | log2 fold change [7] | log2 fold change [8] | log2 fold change [9] | log2 fold change [10] | log2 fold change [11] | log2 fold change [12] | log2 fold change [13] | log2 fold change [14] | log2 fold change [15] | log2 fold change [16] | log2 fold change [17] | log2 fold change [18] | log2 fold change [19] | log2 fold change [20]
1 | U2AF1 isoform 2 (UniProt Q01081) | 0.037 | -0.06 | -0.017 | -1.31 (active) | -0.056 | 0.058 | 0.01 | -0.06 | 0.034 | -0.099 | -0.174 | -0.017 | 0.058 | -0.096 | -0.013 | -0.021 | 0.039 | -0.034 | -0.039 | -0.093
2 | USP3 (UniProt Q9Y6I4) | 0.011 | -0.009 | -0.125 | -0.198 | -0.185 | -0.026 | 0.027 | -0.023 | -0.226 | 0.045 | 0.039 | 0.016 | -0.218 | -0.115 | -0.037 | 0.092 | 0.102 | 0.019 | -0.066 | -0.014
3 | WRB (UniProt O00258) | -0.072 | -0.011 | 0.015 | 0.005 | 0.031 | -0.036 | -0.011 | 0.089 | 0.024 | 0.052 | 0.003 | 0.019 | -0.018 | 0.006 | -0.011 | -0.035 | 0.034 | 0.028 | 0.062 | -0.042
4 | TUBA4A (UniProt P68366) | 0.038 | -0.028 | -0.011 | 0.008 | -0.102 | -0.009 | 0.047 | 0.051 | -0.073 | 0.073 | 0.004 | -0.02 | -0.063 | 0.028 | -0.024 | 0.062 | 0.031 | -0.065 | -0.059 | 0.009
5 | WAPL isoform 3 (UniProt Q7Z5K2) | 0 | -0.044 | -0.011 | 0.01 | -0.081 | -0.03 | 0.04 | 0.096 | -0.218 | 0.156 | -0.009 | -0.033 | -0.423 (active) | -0.066 | 0.01 | 0.082 | 0.198 | 0.067 | -0.148 | 0.078
6 | WARS2 (UniProt Q9UGM6) | -0.183 | 0.016 | -0.086 | -0.008 | -0.147 | 0.047 | 0.022 | -0.056 | -0.046 | -0.569 (active) | -0.082 | -0.019 | -0.101 | -0.08 | 0.076 | 0.037 | 0.095 | 0.07 | 0.01 | -0.023
7 | TPM2 (UniProt P07951) | 0.034 | 0.003 | 0.126 | -0.097 | 0.072 | 0.064 | -0.019 | -0.015 | 0.086 | 0.025 | 0.119 | 0.081 | 0.157 | 0.201 | 0.077 | -0.077 | 0.103 | -0.07 | 0.162 | 0.171
8 | WDR18 (UniProt Q9BV38) | -0.031 | 0.05 | -0.059 | -0.024 | 0 | -0.048 | 0.029 | -0.016 | -0.018 | 0.022 | 0.013 | -0.021 | -0.043 | 0.054 | 0.019 | 0.025 | 0.018 | 0.013 | -0.03 | 0.017
9 | XRCC5 (UniProt P13010) | 0.083 | 0.07 | -0.12 | -0.405 | -0.118 | -0.243 | 0.105 | 0.123 | -0.082 | -0.014 | -0.024 | -0.172 | -0.122 | -0.058 | 0.155 | 0.151 | 0.163 | 0.019 | -0.096 | -0.041
10 | TOMM5 isoform 2 (UniProt Q8N4H5) | -0.141 | -0.114 | 0.079 | 0.004 | -0.004 | -0.079 | 0.062 | 0.217 | 0.107 | 0.038 | -0.053 | 0.002 | -0.083 | 0.084 | 0.067 | -0.117 | 0.039 | -0.043 | -0.158 | 0.099
11 | VTI1A (UniProt Q96AJ9) | -0.004 | -0.061 | -0.006 | -0.001 | 0.004 | -0.005 | -0.001 | 0.01 | 0.081 | -0.007 | -0.07 | 0.014 | -0.125 | -0.014 | -0.009 | 0.028 | -0.016 | 0.051 | -0.01 | -0.039
12 | WDR61 (UniProt Q9GZS3) | -0.01 | -0.033 | -0.018 | 0.029 | 0.007 | -0.075 | 0.023 | 0.012 | -0.01 | 0.075 | -0.013 | -0.058 | -0.102 | -0.069 | -0.052 | 0 | 0.028 | -0.005 | -0.045 | -0.057
13 | TRAPPC6B (UniProt Q86SZ2) | -0.005 | -0.024 | -0.008 | -0.027 | -0.042 | 0.021 | 0.024 | 0.04 | -0.028 | 0.045 | 0.025 | 0.016 | -0.025 | 0.007 | 0.066 | 0.013 | 0.046 | 0.001 | 0.143 | -0.058
14 | USP48 isoform 8 (UniProt Q86UV5) | 0.005 | -0.089 | -0.097 | -0.362 | -0.139 | -0.073 | -0.041 | 0.097 | -0.11 | -0.021 | -0.077 | 0.002 | -0.235 | -0.125 | 0.351 | 0.178 | 0.177 | 0.094 | -0.177 | -0.157
15 | TOM1 isoform 2 (UniProt O60784) | -0.122 | 0.026 | -0.055 | -0.104 | -0.034 | 0.116 | -0.015 | -0.012 | 0.022 | -0.033 | -0.002 | -0.104 | -0.066 | -0.082 | -0.045 | -0.119 | 0.056 | -0.019 | -0.026 | -0.081
16 | UBA6 | 0.009 | 0.036 | 0.062 | -0.137 | -0.035 | -0.024 | 0.016 | -0.024 | -0.075 | 0.228 (active) | -0.048 | -0.065 | -0.14 | -0.047 | 0.05 | 0.011 | 0.052 | -0.004 | -0.046 | -0.004
